Assay outcomes (PubChem)
Only some compounds are listed: those with a hit (about 3.6% of all), similar ones and a draw of the others.
GALK inh: inhibitors of human galactokinase (GALK); recombinant GALK, Kinase-Glo ATP luminescence, 1 h; Potency, µM (series often up to 57.5 µM), for the others: top-dose activity, negative = inhibition, actives largely listed as inhibitors; 44,000 tested, under 10 active; P51570; AID 1347072;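 also: plate controls were full GALK reaction for no effect and reaction lacking GALK for full effect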
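5 nM GALK; 35 uM ATP; 100 uM D-galactose; 20 mM HEPES pH 8.0, 5 mM MgCl2, 60 mM NaCl, 1 mM DTT, 0.01% BSA; 1 h RT; Kinase-Glo Plus luminescence.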
GPR32 ag: agonists of human resolvin D1 receptor DRV1 (GPR32) | O75388 | CHO-K1 GPR32 beta-arrestin PathHunter luminescence, 90 min; zero percent set by DMSO-only wells | activation, % at 76.9 µM | 2.5% of 48,000 active | AID 1346428;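 active = activation of at least 60% and not above a set upper limit, about 1 call in 100 departs from these limits; inconclusive = activation of 40% to 60%, or above that upper limit; inactive = activation under 40%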; also: 0% is about no effect
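Cells are plated overnight, treated with compounds in DMSO for 90 minutes at 37 °C, and developed with PathHunter detection reagent for 1 hour before luminescence is read; signal reflects beta-arrestin binding to GPR32 in engineered CHO-K1 cells.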
GALC G270D act: galactocerebrosidase G270D activity enhancement, cell-based; 145M-Twi-hGALC-G270D cells (Twitcher mouse brain line with human GALC G270D), HMU-beta-Gal fluorescence, 48 h; Potency, µM (doses to about 57.5 µM), actives largely listed as activators; 0.1% of 45,000 active; AID 1159614; also: potency is read from the fitted curve at half-maximal effect; 0% is about no effect; nearly all actives have a fitted effect of over 65% in size
Target sequence (P54803 whole entry G286D): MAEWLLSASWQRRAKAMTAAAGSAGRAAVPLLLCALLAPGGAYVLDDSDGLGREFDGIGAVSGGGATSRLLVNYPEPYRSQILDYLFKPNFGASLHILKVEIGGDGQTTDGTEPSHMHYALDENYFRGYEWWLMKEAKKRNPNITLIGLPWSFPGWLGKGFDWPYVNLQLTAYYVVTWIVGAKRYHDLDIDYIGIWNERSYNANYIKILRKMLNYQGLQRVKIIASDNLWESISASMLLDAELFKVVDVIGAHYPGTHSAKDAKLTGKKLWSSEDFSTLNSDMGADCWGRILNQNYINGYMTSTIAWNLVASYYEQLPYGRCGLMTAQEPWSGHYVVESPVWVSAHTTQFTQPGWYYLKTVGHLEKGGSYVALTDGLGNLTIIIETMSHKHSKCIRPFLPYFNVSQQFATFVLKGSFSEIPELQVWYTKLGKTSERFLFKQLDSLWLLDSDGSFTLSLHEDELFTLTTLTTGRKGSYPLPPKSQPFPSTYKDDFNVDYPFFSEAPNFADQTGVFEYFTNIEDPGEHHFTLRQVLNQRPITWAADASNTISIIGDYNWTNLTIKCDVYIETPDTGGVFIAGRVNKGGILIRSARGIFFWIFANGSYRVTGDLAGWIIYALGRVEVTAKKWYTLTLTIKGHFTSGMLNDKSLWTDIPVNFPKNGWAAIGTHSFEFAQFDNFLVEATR
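Fluorescence readout: HMU-β-gal cleavage by mutant GALC (0.1 mM final, citrate/phosphate pH 5.2 with 1 mg/mL taurocholate), stopped with carbonate/bicarbonate plus Triton X-100. Cells: murine Twitcher 145M-Twi expressing human G270D GALC; qHTS for activators.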
NTMT1 inhibitor: inhibitors of human N-terminal methyltransferase NTMT1 | 2.5% of 59,000 active | Q9BV86 | AID 1645870 | Potency, µM (top dose mostly 114 µM), for inactives: at the highest dose activity change, negative = inhibition, hits mostly inhibitors | NTMT1 MTase-Glo SAH luminescence, purified enzyme;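 also: potency is read from the fitted curve at half-maximal effect; plate controls were DMSO vehicle for no effect and no enzyme for full effect; nearly all actives have a fitted effect of over 65% in size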
B2AR arrestin ag: beta-arrestin recruitment by human beta2-adrenergic receptor ligands; Potency, µM (doses to about 46.1 µM), most hits filed as activators; HTLA Tango cells, beta-arrestin recruitment, luciferase luminescence, 18 h; P07550; 44,000 tested, under 10 active;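 also: potency is read from the fitted curve at half-maximal effect; 0% = DMSO and full agonism = EC100 isoproterenol or metaproterenol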
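Tango cells (recombinant beta2-AR, beta-arrestin, tTA-driven luciferase), 1500/well in DMEM 1% FBS, treated 18 h at 37 °C with compounds up to 46 µM; luciferin mix added, luminescence read after 15 min; %activity curves fitted and curve-classed.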
Active calls of the source: *; i = inactive; ? = inconclusive; · = no result shown; ! = a repeat was not active; [ ] = dose if it differs, or a comment. Unless noted, calls follow the shape of the dose curve; as a rule, active = well fitted curve in the direction sought with a large enough effect; inconclusive = small, poorly fitted or top-dose-only effect, or another doubt; inactive = no such curve, though single readings can be large; an effect the other way counts as inactive or inconclusive.

SMILES | GALK inh | GPR32 ag | GALC G270D act | NTMT1 inhibitor | B2AR arrestin ag
Cc1cc(C)c2c(N)c(C(=O)Nc3ccccc3C(F)(F)F)sc2n1 | -1% | 89* | i | 2% | i
CC(C)c1ccccc1NC(=O)CSc1nnc(COc2ccccc2Cl)o1 | 1% | 87* | i | 14% | i
CN(c1ccccc1)S(=O)(=O)c1nnc(NC(=O)c2ccco2)s1 | 1% | 93* | i | 9% | i
CCOC(=O)c1c(NC(=O)c2cc(Cl)ccc2Cl)sc2c1CCCC2 | 0% | -4 | i | 6% | i
O=C(Nc1ccc(N2CCN(CCOc3ccc(Cl)cc3)CC2)c(C(=O)O)c1)c1ccc(F)cc1 | -2% | -5 | i | ? | i
Cc1ccc(NC(=O)Cn2nc(C(F)(F)F)c3c2CCCC3)cc1 | 2% | 77* | i | -3% | i
COc1ccc(/C=C/C(=O)Nc2nc(-c3cccs3)ns2)cc1 | 7% | 14 | i | 5% | i
O=C([C@H](Cc1ccc(O[S+](=O)([O-])c2cccc3cnccc23)cc1)N[S+](=O)([O-])c1cccc2cnccc12)N1CCN(Cc2ccccc2)CC1 | · | · | · | -18%[57.5 µM] | ·
CCOc1ccccc1C(=O)N1CCC(c2nc3ccccc3o2)CC1 | 1% | 1 | i | 89µM* | i
CCOC(=O)c1cnc2c(ccc3ccccc32)c1Nc1ccccc1OC | -20% | 85* | i | 9% | i
Cc1ccc(-c2cc(C(=O)Nc3cccc(S(N)(=O)=O)c3)c3ccccc3n2)cc1C | · | · | · | -3% | ·
O=C(NCC(c1cccs1)S(=O)(=O)c1cccs1)c1ccc(Cl)cc1 (stereo not given) | -3% | 100* | i | -3% | i
CC1CCN(c2ccc(NC(=O)c3cccc(Cl)c3)cc2C(=O)O)CC1 | 3% | 2 | i | 45µM* | i
O=C(Nc1nc(-c2ccc(Br)cc2)ns1)c1ccccc1F | -6% | 60* | i | 2% | i
Cc1ccc(CNC(=O)CN(c2ccc(C(C)C)cc2)S(=O)(=O)c2c(C)n[nH]c2C)cc1 | 0% | 83* | i | 17% | i
CC1Oc2cc(cnc2N)-c2c(nn(C)c2C#N)CN(C)C(=O)c2ccc(F)cc21 (stereo not given) | · | · | · | 16% | ·
Cc1ccccc1NC(=O)Cn1c(=O)n(CCCC(=O)NCc2ccc3c(c2)OCO3)c(=O)c2ccccc21 | 6% | -6 | i | 89µM* | i
CO[C@H]1c2cc(C(C)C)c(O)c(O)c2[C@@]23CCCC(C)(C)C2[C@@H]1OC3=O (stereo not given in full) | · | · | · | -7%[29.8 µM] | ·
Cc1cc(C)cc(NC(=O)C2CC(=O)N(c3ccccc3)C2)c1 (stereo not given) | 7% | 118* | i | 2% | i
S=P(c1ccccc1)(c1ccccc1)c1c[n+](C/C=C/c2ccccc2)c2ccccn12 | · | · | · | -7% | ·
NC1CCC(Nc2nc(Nc3ccc(C(=O)N4CCCCC4)cc3)c3ncn(-c4cccc(F)c4)c3n2)CC1 (stereo not given) | · | · | · | 40µM* | ·
COc1ccc2c(c1)Oc1nc(-c3ccc(C)cc3)nc(SCC(=O)Nc3cccc(C(=O)O)c3)c1C2 | · | · | · | 22µM* | ·
Cc1cccc2oc(NC3=NC(c4[nH]ncc4Cl)C4=C(CCCC4=O)N3)nc12 (stereo not given) | · | · | · | -11% | ·
CCOC(=O)c1cnn(-c2ccc(C(=O)Nc3ccc(C(C)=O)cc3)cc2)c1N | 0% | 0 | i | 5% | i
Cc1cccn2c(=O)c3cc(C(=O)NCC(C)C)sc3nc12 | -1% | 3 | 4µM* | -19% | i
SMILES | GALK inh | GPR32 ag | GALC G270D act | NTMT1 inhibitor | B2AR arrestin ag
COC(=O)c1c(-c2ccccc2)no[n+]1[O-] | · | · | · | -4% | ·
Cc1oc2ccc(O)c(CN3CCCC3)c2c1C(=O)Nc1ccc(C(C)C)cc1 | 4% | 118* | · | · | i
COc1cc(-c2nc3ccc(Cl)cn3c2Nc2ccc3c(c2)OCCO3)ccc1O | -6% | -19 | i | ? | i
Cc1cc2nn(-c3ccc(F)cc3)nc2cc1NC(=O)c1ccc(OC(C)C)cc1 | -2% | -13 | i | 5% | i
CNCCC(Oc1ccc(C(F)(F)F)cc1)c1ccccc1 (stereo not given) | · | 104*! | i | -31%[57.5 µM] | ·
FC(F)(F)c1ccccc1-c1nc(NCc2ccc(-c3ccc(Cl)c(Cl)c3)cc2)c2ccccc2n1 | · | · | · | -8%[57.5 µM] | ·
C[C@H](N)C(=O)Nc1ccc(Cl)cc1C(=O)c1ccc[nH]1 | · | · | · | -1% | ·
CC(=O)c1c(C)oc2c1cc(NS(=O)(=O)c1ccc(Br)cc1)c1ccccc12 | -1% | 80* | i | 5% | i
CC(=O)Nc1sc2c(c1-c1ncco1)CCNC2 | · | · | · | 2% | ·
Cc1cn2cc(CC(=O)N3CCC4(CC3)CN(Cc3ccc(-n5nccn5)cc3Cl)C4)nc2s1 | · | · | · | 19%[57.5 µM] | ·
COc1cccc(Nc2nc3cc(C)ccc3nc2NS(=O)(=O)c2ccc(Cl)cc2)c1 | 0% | 29 | i | 14% | i
CCCc1cc(=O)[nH]c(Nc2cccc(Cl)c2Cl)n1 | 3% | 87* | · | · | i
CCOc1ccc(Nc2oc(-c3ccc(COc4ccc(OC)cc4)o3)nc2C#N)cc1 | 5% | 86* | i | 13% | i
O=C(Nc1cccc(Cl)c1)C1CCN(S(=O)(=O)Cc2ccccc2)CC1 | -12% | 115* | · | · | i
Cc1ccc(C)c(N2CCN(S(=O)(=O)c3ccc(-c4coc(C)n4)cc3)CC2)c1 | 2% | -1 | i | 5% | i
COc1ccc(NC(=O)CSc2nnc(-c3ccc(C)cc3)o2)cc1 | -2% | -7 | i | 23% | i
Fc1ccc(-c2ccc(CNc3nc(-c4ccccc4C(F)(F)F)nc4ccccc34)cc2)cc1C(F)(F)F | · | · | · | 3% | ·
NC(=O)c1c(-c2ccccc2)no[n+]1[O-] | · | · | · | -3% | ·
Cc1cccc(NC(=O)CSc2nc3ccc(NC(=O)c4cccs4)cc3s2)c1 | 1% | 64* | i | -8% | i
O=S(=O)(NCc1ccc(F)cc1)c1ccc2[nH]c3c(c2c1)CCCC3 | 2% | 118* | i | ? | i
Cc1ccc(C(=O)[C@H]2CC[C@@H](C(=O)Nc3ccc(S(=O)(=O)Nc4nccs4)cc3)C2)cc1C | · | · | · | 3% | ·
